Assay results published in PubChem BioAssay (NCATS).
Where “and” joins values, the source holds several entries; their conditions need not be identical. Equal values may be shown once. Results filed as inconclusive are left out. Calls of active or inactive are those of the source. Unless noted, the call rests on the fitted dose curve; in most records, active means well fitted curve in the direction sought with a large enough effect; inconclusive means small, poorly fitted or top-dose-only effect, or another doubt; inactive means no such curve, though single readings can be large; an effect the other way counts as inactive or inconclusive.

How the values were obtained:
[1] = target: Bile acid receptor (Homo sapiens) (UniProt Q96RI1); test: qHTS assay for small molecule agonists of farnesoid X receptor signaling (AID 588527; calls by dose curve; further: potency means the concentration at half of the fitted maximal effect;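 on activation: 0% = vehicle basal and 100% = reference agonist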); details: HEK293T FXR-UAS-bla, beta-lactamase ratio, 16 h; activation: stronger effect = higher value
Sequence of Bile acid receptor (Homo sapiens) (Q96RI1 whole entry, looked up): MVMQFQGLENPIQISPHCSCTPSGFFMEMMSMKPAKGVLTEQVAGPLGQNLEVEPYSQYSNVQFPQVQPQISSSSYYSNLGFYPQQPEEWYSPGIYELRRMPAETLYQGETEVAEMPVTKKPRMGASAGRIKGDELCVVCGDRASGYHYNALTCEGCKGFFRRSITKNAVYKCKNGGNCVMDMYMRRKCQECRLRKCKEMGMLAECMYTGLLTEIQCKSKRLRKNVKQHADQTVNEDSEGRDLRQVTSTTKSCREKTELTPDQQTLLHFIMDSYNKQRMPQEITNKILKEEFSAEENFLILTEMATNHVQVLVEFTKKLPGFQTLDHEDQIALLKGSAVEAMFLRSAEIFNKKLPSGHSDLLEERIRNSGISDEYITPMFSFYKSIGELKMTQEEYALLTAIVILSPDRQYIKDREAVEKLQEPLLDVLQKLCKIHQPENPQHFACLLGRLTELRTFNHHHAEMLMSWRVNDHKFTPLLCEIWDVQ
In short: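 FXR-UAS-bla HEK293T, 10% dialyzed FBS; cpds up to 92 uM titration, 16 h 37 C; CCF4 dye 2 h RT; fluorescence. Normalized to chenodeoxycholic acid 100 uM (100%) and DMSO (0%); Hill fit gives EC50, efficacy.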

[2] = target: Peroxisome proliferator-activated receptor delta (Homo sapiens) (UniProt Q03181); test: qHTS assay for small molecule agonists of peroxisome proliferator-activated receptor delta signaling (AID 588534; calls by dose curve; further: potency means the concentration at half of the fitted maximal effect;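 on activation: 0% = DMSO basal wells and 100% = positive control agonist at 10 µM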)
Sequence of Peroxisome proliferator-activated receptor delta (Homo sapiens) (Q03181 whole entry, looked up): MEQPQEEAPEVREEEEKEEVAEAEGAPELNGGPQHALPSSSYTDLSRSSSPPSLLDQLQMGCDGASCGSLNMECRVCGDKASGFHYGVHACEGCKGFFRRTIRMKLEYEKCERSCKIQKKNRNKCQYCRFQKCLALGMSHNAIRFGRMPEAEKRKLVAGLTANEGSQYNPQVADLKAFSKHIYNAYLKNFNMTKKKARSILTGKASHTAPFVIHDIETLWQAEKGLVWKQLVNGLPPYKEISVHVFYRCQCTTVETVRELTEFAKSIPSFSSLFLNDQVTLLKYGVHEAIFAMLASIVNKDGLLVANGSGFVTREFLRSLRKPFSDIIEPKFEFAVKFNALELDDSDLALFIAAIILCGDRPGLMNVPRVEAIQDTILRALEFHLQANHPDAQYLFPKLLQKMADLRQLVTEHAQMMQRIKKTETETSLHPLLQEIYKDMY
In short: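 Cell-based beta-lactamase reporter assay run in agonist mode: cells seeded and incubated 5 hrs at 37 C, compounds added and incubated 18 hrs at 37 C. CCF4 dye fluorescence read after 2 hrs at RT; EC50 and efficacy from Hill fits.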

[3] = target: Peroxisome proliferator-activated receptor gamma (Homo sapiens) (UniProt P37231); test: qHTS assay for small molecule antagonists of peroxisome proliferator-activated receptor gamma signaling (AID 588537; active means well fitted inhibition curve with a large enough effect in the signal ratio, with a control signal flat, not every such curve was filed as active; the % refers to the signal ratio; further: potency means the concentration at half of the fitted maximal effect)
Sequence of Peroxisome proliferator-activated receptor gamma (Homo sapiens) (P37231 whole entry, looked up): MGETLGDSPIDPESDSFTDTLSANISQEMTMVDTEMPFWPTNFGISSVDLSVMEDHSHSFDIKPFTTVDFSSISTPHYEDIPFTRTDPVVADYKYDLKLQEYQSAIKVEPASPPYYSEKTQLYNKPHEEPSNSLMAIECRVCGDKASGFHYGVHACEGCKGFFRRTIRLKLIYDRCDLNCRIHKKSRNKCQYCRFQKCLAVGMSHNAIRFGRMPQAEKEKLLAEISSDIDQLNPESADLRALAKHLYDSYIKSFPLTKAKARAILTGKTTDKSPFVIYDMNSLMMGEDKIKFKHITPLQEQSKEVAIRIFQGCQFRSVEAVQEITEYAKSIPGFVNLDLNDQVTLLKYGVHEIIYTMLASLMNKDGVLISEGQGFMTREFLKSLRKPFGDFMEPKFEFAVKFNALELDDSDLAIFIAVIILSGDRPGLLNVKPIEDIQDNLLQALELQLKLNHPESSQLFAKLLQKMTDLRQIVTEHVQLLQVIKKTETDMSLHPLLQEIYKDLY
In short: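 Inhibitors of agonist-stimulated UAS-bla reporter activity were sought in HEK293 cells; rosiglitazone (50 nM) defined full signal and DMSO baseline. Curves fitted to Hill model gave IC50 and efficacy.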

[4] = qHTS assay for environmental chemicals that activate the Aryl hydrocarbon Receptor (AhR) signaling pathway (AID 651777); details: 1A2-DRE human hepatoma cells, luciferase, 24 h; activation: stronger effect = higher value; further: % of control where 0% means no effect; nearly all actives have a fitted effect of over 15% in size
In short: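 AhR activation is scored as a rise in luciferase from a stable DRE–CYP1A2 promoter construct in human hepatoma cells. Treatment lasts 24 hr at 37 C; detection uses One-Glo after 30 min at room temperature.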

[5] = P-glycoprotein substrates identified in KB-3-1 adenocarcinoma cell line, qHTS therapeutic library screen (AID 1346986); further: nearly all actives have a fitted effect of over 60% in size
In short: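 Counter-screen: cherry-picked hits retested in the KB pair and in HEK-293 pcDNA/MDR-19 cells ± tariquidar. Primary screen used 72 h CellTiter-Glo viability in KB-3-1 and KB-8-5-11.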

[6] = qHTS to identify inhibitors of the type 1 interferon - major histocompatibility complex class I in skeletal muscle: primary screen against the NCATS Mechanism Interrogation Plate v5.0 (MIPE) Libary (AID 1347411); further: nearly all actives have a fitted effect of over 65% in size; further: potency means the concentration at half of the fitted maximal effect
In short: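 Immortalized human C25cl48 myoblasts with HiBit knocked into endogenous HLA-B*08:01 were stimulated with 4.0 ng/ml IFN-beta and exposed to compounds (11-point 1:3 titration, top 46 uM final) for 24 hrs at 37 C; HiBiT lytic luminescence measured.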

[7] = VSVG counterscreen qHTS to identify inhibitors of SARS-CoV-2 cell entry (AID 1645847; calls by dose curve; further: potency means the concentration at half of the fitted maximal effect; nearly all actives have a fitted effect of over 65% in size)
In short: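 Entry of VSV-G pseudotyped particles into human ACE2-expressing HEK293 cells was measured by luciferase luminescence 48 h after infection, with compound added 1 h beforehand.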

[8] = NCATS anti-infectives library activity on HEK293 viability as a counter-qHTS vs the C. elegans viability qHTS (AID 1745854); further: potency means the concentration at half of the fitted maximal effect; on activity change, negative = cytotoxicity: on the % scale 0 is the no-effect control and ±100 the full control effect
In short: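 HEK293 cells, 1500 per well, exposed 24 hr at 37C in 5% CO2 to compounds in a 1:5 titration, up to 41.7 uM final. Viability read as CellTiter-Glo luminescence after 10 min at room temperature.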

[9] = Cell Viability - Jurkat (AID 426;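 active means dose-dependent loss of cell ATP signal giving a full or clear fitted curve, ranked by lower potency value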; further: potency means the concentration at half of the fitted maximal effect); details: qHTS
In short: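 Jurkat (clone E6-1, human T-cell leukemia) cells, 5000/well in complete medium, were exposed to compound for 40 hr at 37 °C. Viability was read as intracellular ATP by CellTiter-Glo luminescence; AC50 came from Hill fits of concentration-response data.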

[10] = Cell Viability - Hek293 (AID 427;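 active means compounds whose dose-response curve shows a full or clear partial loss of cell viability, called from curve shape rather than a numeric limit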;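 further: potency means the concentration at half of the fitted maximal effect; cells exposed to compound for 40 hours at 37 °C before reading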); details: qHTS
In short: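 Luminescent ATP read-out (CellTiter-Glo, 20 min RT) after 40 hr compound exposure at 37 °C in complete medium. Signal normalized to DMSO (basal) and 100 uM tamoxifen (100% inhibition); concentration-response fitted with the standard Hill equation to give AC50.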

[11] = Cell Viability - HepG2 (AID 433; calls by dose curve;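 further: potency means the concentration at half of the fitted maximal effect; potency for ATP loss meaning cytotoxicity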); details: qHTS
In short: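 In this qHTS format, a 40 h, 37 °C compound incubation of HepG2 cells in complete medium precedes a 20 min CellTiter-Glo step at room temperature. Tamoxifen and doxorubicin serve as positive controls; Hill-equation fits yield AC50.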

[12] = Cell Viability - MRC5 (AID 434; calls by dose curve;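 further: potency means the concentration at half of the fitted maximal effect; potency reflects cytotoxicity seen as loss of intracellular ATP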); details: MRC5 lung fibroblast viability, qHTS
In short: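 qHTS cytotoxicity in human lung fibroblast MRC5 cells; 40 hr treatment, 37 °C; cellular ATP by luciferase luminescence; DMSO = 0%, 100 uM tamoxifen = 100% inhibition; Hill-fit AC50.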

[13] = Cell Viability - SK-N-SH (AID 435; calls by dose curve;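 further: potency means the concentration at half of the fitted maximal effect; compound exposure lasted 40 h at 37 °C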); details: SK-N-SH neuroblastoma cell viability qHTS
In short: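 Human neuroblastoma line, 40 h exposure at 37 °C, ATP quantified via luciferase luminescence; DMSO and 100 uM tamoxifen define 0 and 100% inhibition for AC50 fitting.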

[14] = Cell Viability - N2a (AID 540); details: N2a mouse neuroblastoma cell viability; at 92.2 µM (top of the series);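 further: plate controls were DMSO alone for no effect and tamoxifen control for full effect; nearly all actives have a fitted effect of over 45% in size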
In short: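 Mouse neuroblastoma N2a cells (1500/well) were preincubated 5 hr at 37 °C, then exposed to compounds for 40 hr at 37 °C in complete medium. Viability was read as intracellular ATP by CellTiter-Glo luminescence; AC50 from Hill fits.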

[15] = Cell Viability - NIH 3T3 (AID 541); details: NIH 3T3 cell viability, qHTS; at 92.2 µM (top of the series);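 further: plate controls were DMSO alone for no effect and tamoxifen positive control for full effect; nearly all actives have a fitted effect of over 25% in size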
In short: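 NIH 3T3 mouse embryo fibroblasts (1000 cells/well) were plated in complete medium and treated with compound for 40 hr at 37 °C. Viability was read as intracellular ATP by CellTiter-Glo luminescence; AC50 values came from Hill-equation fits of concentration-response data.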

[16] = Cell Viability - HUV-EC-C (AID 542); further: on the % scale 0 is the no-effect control and ±100 the full control effect; nearly all actives have a fitted effect of over 35% in size
In short: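 HUV-EC-C normal human vascular endothelial cells, 1000 cells/well, pre-incubated 5 hr at 37 °C, then exposed to compounds for 40 hr at 37 °C in complete medium. Viability measured as intracellular ATP by CellTiter-Glo luminescence; AC50 from Hill fits.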

[17] = Cell Viability - H-4-II-E (AID 543); further: on the % scale 0 is the no-effect control and ±100 the full control effect; nearly all actives have a fitted effect of over 35% in size
In short: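 Rat hepatoma H-4-II-E cells (1500/well) were plated, incubated 5 hr at 37 °C, then exposed to compounds for 40 hr at 37 °C. Cellular ATP was read by CellTiter-Glo luminescence; AC50 came from Hill-equation fits of concentration-response data.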

[18] = Cell Viability - SH-SY5Y (AID 544);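 further: 0% = DMSO alone and -100% = 100 µM tamoxifen; nearly all actives have a fitted effect of over 55% in size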
In short: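 Human neuroblastoma SH-SY5Y cells (1500/well) in complete medium were exposed to compounds for 40 hr at 37 °C; intracellular ATP was then quantified by CellTiter-Glo luminescence after 20 min at room temperature. AC50 came from Hill-equation concentration-response fits.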

[19] = Cell Viability - Renal Proximal Tubule (AID 545);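 further: 0% = DMSO only and -100% = 100 µM tamoxifen; nearly all actives have a fitted effect of over 40% in size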
In short: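 In this qHTS format, normal rat kidney-derived proximal tubule cells in complete culture medium receive compound titrations, then sit 40 hours at 37 °C before luciferase-based ATP quantitation; potency is reported as AC50 from concentration-response curves.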

[20] = Cell Viability - Mesenchymal (AID 546);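 further: cells exposed to compound for 40 hours before reading; 0% = DMSO only and -100% = 100 µM tamoxifen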
In short: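 AC50 values reflect the drop in intracellular ATP in a human kidney mesenchymal line derived from normal glomeruli. Treatment lasts 40 hr at 37 °C in complete medium, and the signal comes from CellTiter-Glo luminescence.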

C[C@@H]1Cc2c(Cl)cc(C(=O)N[C@@H](Cc3ccccc3)C(=O)O)c(O)c2C(=O)O1
inactive: activation [4] 8.7%
active: Potency [1] 44.7 µM | Potency [2] 39.8 µM | Potency [3] 2 µM

C/C=C(\C)C(=O)O[C@@H]1[C@@H](C)[C@]2(O)C3C=C(C)C(=O)[C@@]3(O)CC(CO)=C[C@H]2C2C(C)(C)[C@@]21OC(=O)C(C)CC (stereo not given in full)
inactive: Potency [5]

C/C(=C\c1csc(C)n1)[C@@H]1C[C@@H]2O[C@@H]2CCC[C@H](C)[C@H](O)[C@@H](C)C(=O)C(C)(C)[C@@H](O)CC(=O)O1
inactive: Potency [6]
active: Potency [7] 0.0541 µM

Cc1sc2c(c1C)C(c1ccc(Cl)cc1)=N[C@@H](CC(=O)Nc1ccc(O)cc1)c1nnc(C)n1-2
inactive: Potency [8]

Cc1cccc(NC(=O)c2ccc(C(F)(F)F)cc2C(=O)O)n1
inactive: Potency [5]

CC[C@H]1/C=C\C=C/C[C@@H](C)[C@H](O)[C@@](C)(O)C(=O)[C@@H](C)[C@H](O)[C@@H](C)C(=O)[C@@H](C)[C@H](O)[C@@H](C)/C=C\C(=O)O[C@@H]2[C@H](C)[C@H](CC1)O[C@]1(CC[C@H](C)[C@H](C[C@@H](C)O)O1)[C@H]2C
active: Potency [6] 20.8 µM | Potency [8] 15.8 µM

COC(=O)c1ccccc1C(=O)OC
inactive: Potency [9] > 92 µM | Potency [10] > 92 µM | Potency [11] > 92 µM | Potency [12] > 92 µM | Potency [13] > 92 µM | activity change, negative = cytotoxicity [14] 4.28% | activity change, negative = cytotoxicity [15] 2.58% | outcome [16] | outcome [17] | outcome [18] | outcome [19] | outcome [20] | activation [1] -0.299% and -2.92% | Potency [3] | activation [4] 1.37% and 0.566%

CCOc1cc(C=O)ccc1O
inactive: Potency [9] > 92 µM | Potency [10] > 92 µM | Potency [11] > 92 µM | Potency [12] > 92 µM | Potency [13] > 92 µM | activity change, negative = cytotoxicity [14] -1.75% | activity change, negative = cytotoxicity [15] 1.57% | outcome [16] | outcome [17] | outcome [18] | outcome [19] | outcome [20] | Potency [2]

C[C@@H]1CCO[C@H]2Cn3cc(C(=O)NCc4ccc(F)cc4F)c(=O)c(O)c3C(=O)N12
active: Potency [7] 0.0076 µM
